Consider ten compounds from PubChem BioAssay (NCATS).

Unmarked numbers belong to inactive results. Results filed as inconclusive are left out. Active and inactive are the calls of the source. Unless noted, the call rests on the fitted dose curve; in most records, active means well fitted curve in either direction with a large enough effect (not every such curve was filed as active); inconclusive means small, poorly fitted or top-dose-only effect, or another doubt; inactive means flat fitted curve, though single readings scatter.

For assay [1], the target named is Lysosomal acid glucosylceramidase (Homo sapiens) (UniProt P04062). As to the kind of experiment: Glucocerebrosidase-p2 (AID 348; in the data active means potency below about 10 µM; further: potency means the concentration at half of the fitted maximal effect). The conditions noted are these: purified GBA, blue fluorogenic substrate, 40 min. The procedure, abridged:
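Compounds titrated from 0.6 nM upwards against 0.2 nM enzyme in pH 5.9 citric acid/KH2PO4, taurocholate, tween-20; blue fluorogenic substrate 80 uM, 40 min room temperature, stopped and read Ex 365/Em 440 for AC50.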

Assay [2] can be described thus: AP1 Signaling Pathway (AID 357).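 Further: ME-180 reporter cells stimulated with EGF at its EC50 level; on the % scale 0 is the no-effect control and ±100 the full control effect.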 The conditions noted are these: ME-180 AP-1-bla reporter, EGF-induced, beta-lactamase ratio, 5 h; at 7.69 µM (top of the series) unless noted. The procedure, abridged: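 In this screen, ME-180 cells in Opti-MEM with 0.5% dialyzed FBS received EC50 EGF and compound titrations for 5 h. AP-1 reporter beta-lactamase was detected via CCF4 ratio, giving AC50 for positive and negative modulators.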

The nature of assay [3]: Stat Signaling Pathway (AID 446).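 Further: ME-180 cervical cancer cells given 40 pM IL-6 alongside compound; SIE-controlled beta-lactamase reporter measured as 460/530 nm FRET emission ratio; on the % scale 0 is the no-effect control and ±100 the full control effect.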 The conditions noted are these: ME-180 SIE beta-lactamase reporter, IL-6 stimulated, 5 h; at 7.69 µM (top of the series) unless noted. The procedure, abridged: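 ME-180 cells carrying a SIE-driven beta-lactamase reporter are stimulated with 40 pM IL-6 for 5 h at 37C in the presence of compound. The 460/530 nm FRET substrate ratio is read after 2.5 h at RT. Data are normalised to 300 pM IL-6 and to 125 nM JAK inhibitor controls.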

The target of assay [4] is Glucocorticoid receptor (Homo sapiens) (UniProt P04150). As to the kind of experiment: GR-GFP Redistribution (AID 450;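 active means compounds whose dose series gives a full or clear partial fitted curve of increased nuclear translocation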; further: potency means the concentration at half of the fitted maximal effect). The conditions noted are these: U2OS GR-GFP nuclear translocation, laser cytometry, 2 h.
Assay [5] shares this target. Nature of the assay: GR-EFC Redistribution (AID 451; calls by dose curve; further: potency means the concentration at half of the fitted maximal effect). The conditions noted are these: CHO-K1 GR-EFC translocation, beta-gal luminescence, 2 h. The procedure, abridged: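 CHO-K1 cells stably expressing nuclear-localized β-gal enzyme acceptor and GR fused C-terminally to the enzyme donor fragment; ligand-driven nuclear translocation restores β-gal by complementation. Compounds titrated up to 46 uM final, 2 h at 37 °C; luminescence read.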

Assay [6] concerns the target Mitogen-activated protein kinase 10 (Mus musculus) (UniProt Q61831). As to the kind of experiment: JNK3 AlphaScreen Assay (AID 530).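 Further: kinase came from lysate of stimulated human HepG2 cells; signal reports phosphorylation of biotinylated GST-cJun 1-79 at Ser73 with 10 µM ATP; on the % scale 0 is the no-effect control and ±100 the full control effect.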 The conditions noted are these: JNK3 lysate, c-Jun phosphorylation; series mostly up to 11.4 µM. The procedure, abridged:
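Inhibitors reduce antibody binding to phosphorylated biotin-cJun, lowering AlphaScreen luminescence. Lysates from HepG2 cells pre-activated by IL-1beta plus TNF-alpha supplied JNK3; compounds were titrated.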
On the technique in general: Bead proximity is the source of the signal in Alpha formats.

In assay [7] the target is 3',5'-cyclic-AMP phosphodiesterase 4B (Homo sapiens) (UniProt Q07343). As to the kind of experiment: qHTS Assay for Inhibitors of PDE-IV (AID 607; active means well fitted activation curve with a large enough effect in the main read-out, with a control signal flat, not every such curve was filed as active; further: % of control where 0% means no effect). The conditions noted are these: HEK293 ACTOne CNG channel cells, membrane potential fluorescence; series mostly up to 22.9 µM. The procedure, abridged: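 HEK293 ACTOne cells with CNG channel (1000/well), endogenous PDE4; membrane potential dye, compounds up to 22.9 uM final. Fluorescence Ex 535/Em 590; RO 20-1724 (100 uM final) as reference.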
Background: In qHTS, concentration-response curves come from the screen itself.

Assay [8] deals with Cytochrome P450 3A4 (Homo sapiens) (UniProt P08684). Nature of the assay: qHTS Assay for Inhibitors and Substrates of Cytochrome P450 3A4 (AID 884; active means well fitted curve in the direction sought with a large enough effect; an effect the other way counts as inactive or inconclusive; further: potency means the concentration at half of the fitted maximal effect; nearly all actives have a fitted effect of over 50% in size). The conditions noted are these: recombinant CYP3A4, Luciferin-PPXE luminescence; series mostly up to 57.1 µM. The procedure, abridged:
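20 nM human CYP3A4 with 25 uM Luciferin-PPXE (at KM) in 200 mM KPO4, preincubated 10 min with compound; NADPH regeneration started a 60 min RT reaction. Luciferin detected by luminescence, normalized to 57 uM ketoconazole as full inhibition.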

The target is the same in assay [9]. Nature of the assay: qHTS Assay for Activators of Cytochrome P450 3A4 (AID 885; active means well fitted curve in the direction sought with a large enough effect; an effect the other way counts as inactive or inconclusive; further: nearly all actives have a fitted effect of over 65% in size). The conditions noted are these: recombinant CYP3A4, Luciferin-PPXE luminescence, 60 min; series mostly up to 11.4 µM. The procedure, abridged:
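Human CYP3A4 (20 nM) with Luciferin-PPXE at 25 uM (its KM) in 200 mM KPO4; 10 min compound preincubation, then NADPH regeneration and 60 min reaction at RT. Luciferin read by luminescence; normalized to 57 uM ketoconazole full inhibition.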

The target of assay [10] is Cytochrome P450 2C19 (Homo sapiens) (UniProt P33261). As to the kind of experiment: qHTS Assay for Inhibitors and Substrates of Cytochrome P450 2C19 (AID 899; active means well fitted curve in the direction sought with a large enough effect; an effect the other way counts as inactive or inconclusive; further: nearly all actives have a fitted effect of over 60% in size; further: potency means the concentration at half of the fitted maximal effect; on activity, negative = inhibition: on the % scale 0 is the no-effect control and ±100 the full control effect). The conditions noted are these: recombinant CYP2C19, luciferin-H EGE luminescence; series mostly up to 11.4 µM. The procedure, abridged:
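In 50mM KPO4, the reaction held 5nM enzyme and KM-level (10uM) Luciferin-H EGE; it ran 60 min at 37C after NADPH regeneration and a 10 min compound preincubation. Luminescence values were scaled to 57uM ketoconazole as complete inhibition.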

Assay [11] in a line: qHTS Assay for Identification of Small Molecule Agonists for Hypoxia Response Element Signaling Pathway (AID 914; active means well fitted activation curve with a large enough effect in the signal ratio, with a control signal flat, not every such curve was filed as active; the % refers to the signal ratio; further: % of control where 0% means no effect). The conditions noted are these: ME-180 (cervical carcinoma) HRE-bla reporter, beta-lactamase ratio, CoCl2, 17 h; activation: hits give high values. The procedure, abridged:
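Positive modulation of EC50 CoCl2-induced hypoxia response element signaling is measured in ME-180 cells with a beta-lactamase reporter. Compounds are titrated, incubation runs 17 hours, and %Activity derives from the blue/green ratio.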

The target in assay [12] is Cytochrome P450 2D6 (Homo sapiens) (UniProt P10635). As to the kind of experiment: qHTS Assay for Inhibitors and Substrates of Cytochrome P450 2D6 (AID 891; active means well fitted curve in the direction sought with a large enough effect; an effect the other way counts as inactive or inconclusive; further: potency means the concentration at half of the fitted maximal effect; nearly all actives have a fitted effect of over 60% in size). The conditions noted are these: recombinant CYP2D6, luciferin-ME EGE luminescence; series mostly up to 11.4 µM. The procedure, abridged: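 Human CYP2D6 (5 nM) with 30 uM Luciferin-ME EGE (at Km) in 100 mM KPO4, compound preincubated 10 min, then NADPH regeneration system for 60 min at room temperature. Luciferin read by luminescence; normalized to 1.43 uM quinidine.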

The target of assay [13] is Cytochrome P450 2C9 (Homo sapiens) (UniProt P11712). Nature of the assay: qHTS Assay for Inhibitors and Substrates of Cytochrome P450 2C9 (AID 883; active means well fitted curve in the direction sought with a large enough effect; an effect the other way counts as inactive or inconclusive; further: potency means the concentration at half of the fitted maximal effect; nearly all actives have a fitted effect of over 60% in size). The conditions noted are these: recombinant CYP2C9, luciferin-H luminescence, 60 min; series mostly up to 11.4 µM. The procedure, abridged:
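CYP2C9 deoxyluciferin hydroxylation, 37C, 60 min with NADPH regeneration; 10nM enzyme, 100uM Luciferin-H (KM). Glo detection reagent stopped reaction; luminescence normalized to sulphaphenazole (57uM) full inhibition.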

Lysosomal acid glucosylceramidase (Homo sapiens), sequence (P04062 whole entry, looked up): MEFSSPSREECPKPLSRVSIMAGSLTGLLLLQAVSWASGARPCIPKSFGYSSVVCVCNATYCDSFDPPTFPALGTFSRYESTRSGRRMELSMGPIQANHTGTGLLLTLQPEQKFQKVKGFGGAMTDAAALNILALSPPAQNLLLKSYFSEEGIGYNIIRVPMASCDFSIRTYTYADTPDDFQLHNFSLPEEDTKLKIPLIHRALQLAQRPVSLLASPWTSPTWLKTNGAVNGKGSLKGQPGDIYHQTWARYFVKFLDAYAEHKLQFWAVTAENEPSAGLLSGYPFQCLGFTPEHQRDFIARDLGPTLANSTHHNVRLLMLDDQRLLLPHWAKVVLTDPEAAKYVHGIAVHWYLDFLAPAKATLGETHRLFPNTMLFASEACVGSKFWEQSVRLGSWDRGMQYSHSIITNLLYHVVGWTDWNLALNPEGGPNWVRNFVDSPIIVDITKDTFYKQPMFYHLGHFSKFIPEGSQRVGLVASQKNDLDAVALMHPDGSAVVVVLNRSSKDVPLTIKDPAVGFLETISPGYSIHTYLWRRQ
Cytochrome P450 3A4 (Homo sapiens), sequence (P08684 whole entry, looked up): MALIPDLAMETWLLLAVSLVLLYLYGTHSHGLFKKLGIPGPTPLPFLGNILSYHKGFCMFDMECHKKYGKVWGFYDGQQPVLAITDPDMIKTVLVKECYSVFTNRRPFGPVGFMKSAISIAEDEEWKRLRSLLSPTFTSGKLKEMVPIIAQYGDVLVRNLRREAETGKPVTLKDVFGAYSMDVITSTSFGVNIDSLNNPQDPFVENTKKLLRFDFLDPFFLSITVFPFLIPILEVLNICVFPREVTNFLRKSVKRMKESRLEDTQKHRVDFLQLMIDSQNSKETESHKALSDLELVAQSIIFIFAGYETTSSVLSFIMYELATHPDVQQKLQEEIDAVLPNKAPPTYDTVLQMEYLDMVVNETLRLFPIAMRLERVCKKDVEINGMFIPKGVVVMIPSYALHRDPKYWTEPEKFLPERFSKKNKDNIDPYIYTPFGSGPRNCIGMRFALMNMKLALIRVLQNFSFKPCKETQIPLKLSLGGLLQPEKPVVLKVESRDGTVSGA
3',5'-cyclic-AMP phosphodiesterase 4B (Homo sapiens), sequence (Q07343 whole entry, looked up): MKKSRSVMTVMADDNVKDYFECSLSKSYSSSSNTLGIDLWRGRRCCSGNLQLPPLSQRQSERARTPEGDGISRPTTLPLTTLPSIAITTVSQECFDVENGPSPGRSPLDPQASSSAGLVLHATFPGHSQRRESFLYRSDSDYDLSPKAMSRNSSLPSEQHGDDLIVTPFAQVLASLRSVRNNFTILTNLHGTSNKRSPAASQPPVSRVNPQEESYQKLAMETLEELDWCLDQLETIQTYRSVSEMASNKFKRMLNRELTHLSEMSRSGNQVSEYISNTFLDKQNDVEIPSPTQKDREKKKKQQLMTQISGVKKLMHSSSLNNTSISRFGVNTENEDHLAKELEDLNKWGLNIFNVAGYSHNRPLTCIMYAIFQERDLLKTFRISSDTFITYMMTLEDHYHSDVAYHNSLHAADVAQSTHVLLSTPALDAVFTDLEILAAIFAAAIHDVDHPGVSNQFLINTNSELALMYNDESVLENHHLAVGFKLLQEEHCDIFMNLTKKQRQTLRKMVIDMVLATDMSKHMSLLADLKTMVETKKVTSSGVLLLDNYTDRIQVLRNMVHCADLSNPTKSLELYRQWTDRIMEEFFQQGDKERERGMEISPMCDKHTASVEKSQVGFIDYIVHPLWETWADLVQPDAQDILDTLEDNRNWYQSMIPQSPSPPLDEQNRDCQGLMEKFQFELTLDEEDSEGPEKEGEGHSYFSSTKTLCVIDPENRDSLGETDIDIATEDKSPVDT
Glucocorticoid receptor (Homo sapiens), sequence (P04150 whole entry, looked up, the tested form may be a part): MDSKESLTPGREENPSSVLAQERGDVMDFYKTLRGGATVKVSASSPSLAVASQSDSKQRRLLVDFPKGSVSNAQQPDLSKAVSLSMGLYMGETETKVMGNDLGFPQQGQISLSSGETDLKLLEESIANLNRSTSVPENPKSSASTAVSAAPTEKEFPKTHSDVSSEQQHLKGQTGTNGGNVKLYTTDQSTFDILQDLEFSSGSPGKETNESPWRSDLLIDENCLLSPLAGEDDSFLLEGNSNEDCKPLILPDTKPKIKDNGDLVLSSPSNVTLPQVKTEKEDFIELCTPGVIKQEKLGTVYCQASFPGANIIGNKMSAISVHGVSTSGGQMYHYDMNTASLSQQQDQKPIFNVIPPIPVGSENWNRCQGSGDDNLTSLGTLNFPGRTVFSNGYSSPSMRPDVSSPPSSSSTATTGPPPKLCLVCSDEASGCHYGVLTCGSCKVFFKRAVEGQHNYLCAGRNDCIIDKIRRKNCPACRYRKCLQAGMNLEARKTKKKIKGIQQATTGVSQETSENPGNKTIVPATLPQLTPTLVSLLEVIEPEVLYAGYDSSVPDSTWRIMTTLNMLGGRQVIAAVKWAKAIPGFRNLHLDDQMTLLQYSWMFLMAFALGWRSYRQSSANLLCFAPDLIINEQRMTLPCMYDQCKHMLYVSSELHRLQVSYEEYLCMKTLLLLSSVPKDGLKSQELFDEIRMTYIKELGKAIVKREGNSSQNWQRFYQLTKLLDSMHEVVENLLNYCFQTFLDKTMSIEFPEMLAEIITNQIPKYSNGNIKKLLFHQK
Cytochrome P450 2D6 (Homo sapiens), sequence (P10635 whole entry, looked up): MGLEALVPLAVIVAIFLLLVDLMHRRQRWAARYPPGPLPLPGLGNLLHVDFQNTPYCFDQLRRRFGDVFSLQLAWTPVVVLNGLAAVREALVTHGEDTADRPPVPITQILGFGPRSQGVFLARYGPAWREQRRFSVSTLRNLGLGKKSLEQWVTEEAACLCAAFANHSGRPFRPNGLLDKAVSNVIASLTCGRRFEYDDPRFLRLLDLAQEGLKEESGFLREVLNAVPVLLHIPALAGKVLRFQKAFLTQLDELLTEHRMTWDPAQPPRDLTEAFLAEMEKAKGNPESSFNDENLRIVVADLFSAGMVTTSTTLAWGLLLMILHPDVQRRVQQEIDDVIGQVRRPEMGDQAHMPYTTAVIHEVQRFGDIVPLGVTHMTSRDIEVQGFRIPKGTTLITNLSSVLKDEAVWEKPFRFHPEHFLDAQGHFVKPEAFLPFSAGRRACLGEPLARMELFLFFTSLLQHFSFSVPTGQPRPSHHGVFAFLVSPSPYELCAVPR
Cytochrome P450 2C19 (Homo sapiens), sequence (P33261 whole entry, looked up): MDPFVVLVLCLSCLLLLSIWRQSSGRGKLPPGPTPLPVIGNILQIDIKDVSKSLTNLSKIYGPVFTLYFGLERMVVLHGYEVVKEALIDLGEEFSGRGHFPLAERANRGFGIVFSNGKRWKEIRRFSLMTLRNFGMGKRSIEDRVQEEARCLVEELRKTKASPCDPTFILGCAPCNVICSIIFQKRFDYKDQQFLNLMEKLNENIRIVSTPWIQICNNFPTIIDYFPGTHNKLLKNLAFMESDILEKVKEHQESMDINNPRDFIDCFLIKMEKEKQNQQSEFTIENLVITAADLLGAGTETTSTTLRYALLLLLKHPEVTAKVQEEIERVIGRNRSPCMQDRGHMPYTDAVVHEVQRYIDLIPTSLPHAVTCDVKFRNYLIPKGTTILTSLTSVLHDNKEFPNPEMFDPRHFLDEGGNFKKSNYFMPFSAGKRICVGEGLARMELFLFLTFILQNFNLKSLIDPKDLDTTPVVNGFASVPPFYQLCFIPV
Cytochrome P450 2C9 (Homo sapiens), sequence (P11712 whole entry, looked up): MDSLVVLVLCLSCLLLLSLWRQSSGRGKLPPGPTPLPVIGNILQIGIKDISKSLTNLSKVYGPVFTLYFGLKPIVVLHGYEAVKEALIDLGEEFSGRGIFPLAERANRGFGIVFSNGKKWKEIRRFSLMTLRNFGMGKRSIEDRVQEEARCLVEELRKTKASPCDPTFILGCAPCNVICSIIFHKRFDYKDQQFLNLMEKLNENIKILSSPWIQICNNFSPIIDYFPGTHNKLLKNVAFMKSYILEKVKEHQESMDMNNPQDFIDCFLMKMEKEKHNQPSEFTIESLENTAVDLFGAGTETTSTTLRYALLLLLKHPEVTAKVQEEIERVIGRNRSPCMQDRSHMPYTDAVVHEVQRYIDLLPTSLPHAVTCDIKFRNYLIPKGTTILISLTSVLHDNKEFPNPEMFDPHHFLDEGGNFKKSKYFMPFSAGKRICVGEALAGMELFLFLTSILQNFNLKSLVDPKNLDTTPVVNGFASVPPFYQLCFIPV

For the compound `COc1ccc(C(=O)N/N=C2/C(=O)c3c(C)cc(C)cc3CC2(C)C)cc1`, the Potency is above 11.4 µM in [1]; above 46 µM in [4]; above 9.22 µM in assay [5]; 3.16 µM (active) in [8]; 3.98 µM (active) in assay [10]. In assay [2], the activity change, negative = inhibition is -13.7%. Also, in assay [3], the activity, negative = inhibition is 6.46%. The Potency entry in [6], in assay [7] and in assay [9] was “inactive” throughout.

Turning to `CN(C)C(=O)C1CCN(Cc2c[nH]c3ccccc23)CC1`, the Potency in [1] was above 11.4 µM; in assay [4], above 46 µM; in assay [5] it was above 9.22 µM. Besides, in [2], the activity change, negative = inhibition was -1.75%. The activity, negative = inhibition in [3] was -4.74%. In addition, the Potency result in assay [6] and in assay [7] was “inactive” in each case. The activation in assay [11] is 16.5%.

With `CSc1nc(C)cc(Nc2ccc(O)c(CN3CCCCC3)c2)n1`, the results for the Potency in [1], in assay [4] and in assay [5] were above 11.4 µM, above 46 µM and above 9.22 µM, respectively. Besides, the activity change, negative = inhibition in assay [2] was -6.95%. In [3], the activity, negative = inhibition was 2.99%. Further, the Potency entry in assay [6] and in [7] was “inactive” in each case. In addition, the activation in assay [11] was 4.77%.

Regarding `CC(C)(C)NCC[C@@H](O)c1cc(C(F)(F)F)nc2c(C(F)(F)F)cccc12`, the Potency in assay [1] was above 11.4 µM; in [4] it was above 46 µM; in assay [5], above 9.22 µM; in assay [12], 0.316 µM (active). Moreover, the activity change, negative = inhibition in assay [2] was 9.95%. In addition, the activity, negative = inhibition in assay [3] is -4.67%. Besides, the Potency result in assay [6] and in [7] was “inactive” each time.

On to `O=C(O)CC[P+](c1ccccc1)(c1ccccc1)c1ccccc1`, for which the Potency is above 11.4 µM in assay [1], above 46 µM in [4] and above 9.22 µM in [5]. For the same compound, the activity change, negative = inhibition in [2] was 2.51%. The activity, negative = inhibition in [3] is 4.75%. In addition, the Potency entry in assay [6] and in assay [10] was “inactive” throughout.

Regarding `O=C(c1[nH]o[n+](=O)c1C(=O)c1csc2ccccc12)c1csc2ccccc12`, the Potency was above 11.4 µM in assay [1], above 46 µM in assay [4], above 9.22 µM in assay [5] and 1.58 µM (active) in assay [13]. In [2], the activity change, negative = inhibition is 3.39%. The activity, negative = inhibition in [3] was -7.78%. For the same compound, the Potency entry in assay [6], in assay [7] and in assay [9] was “inactive” in each case.

As for `O=C1C[C@H]2OCC=C3CN4CC[C@@]5(C(=O)O)[C@H](N1)[C@H]2[C@H]3C[C@H]45`, the Potency was above 11.4 µM in [1], above 46 µM in assay [4] and above 9.22 µM in [5]. The activity change, negative = inhibition in [2] is 1.86%. Also, in assay [3], the activity, negative = inhibition was -5.3%. Also, the Potency result in assay [6] and in [7] was “inactive” throughout.

For `Cc1c(Cl)cc(C(C)(C)C)c(O)c1Cc1c(C)c(Cl)cc(C(C)(C)C)c1O`, the values for the Potency in [1], in [4] and in [5] were above 11.4 µM, above 46 µM and above 9.22 µM, respectively. Moreover, the activity change, negative = inhibition in assay [2] was 10.4%. Moreover, the Potency entry in assay [6] and in [7] was “inactive” throughout.

In the case of `c1ccc(CN2CC[C@@H](CNc3ncnc4ccccc34)C2)cc1`, the Potency is above 11.4 µM in [1], above 46 µM in assay [4], above 9.22 µM in assay [5] and 0.794 µM (active) in assay [12]. Besides, the activity change, negative = inhibition in [2] is 3.93%. In assay [3], the activity, negative = inhibition was 8.92%. For the same compound, the Potency entry in [6] and in assay [7] was “inactive” throughout.

Consider `NS(=O)(=O)c1ccc(N=Nc2ncccc2O)cc1`, for which the Potency was above 11.4 µM in assay [1], above 46 µM in assay [4] and above 9.22 µM in assay [5]. The activity change, negative = inhibition in assay [2] was 7.11%. In [3], the activity, negative = inhibition is 5.47%. Besides, the Potency result in assay [6], in assay [7] and in assay [9] was “inactive” in each case.
